Results on nine molecules are retold here after PubChem BioAssay (EPA / NIEHS).

Test [1] is described as follows: TOX21_p53_BLA_p2_viability: Viability Assessment in the Tox21 HCT-116 p53 Agonism Beta-lactamase Assay, Phase 2 (AID 2283591).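 Note: compound exposure lasted 16 h at 37 °C; actives lower the ATP signal meaning cytotoxicity.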 The essentials:
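HCT116 p53-bla cells, 4000/well, dosed after 5 h plating (217-fold dilution of DMSO stocks) and incubated 16 h at 37C. Viability taken as cellular ATP by CellTiter-Glo luminescence after 30 min RT; signal loss marks cytotoxicity.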

Test [2] addresses Cellular tumor antigen p53 (Homo sapiens) (UniProt P04637). In words: TOX21_p53_BLA_p2_ratio: Tox21 HCT-116 p53 Agonism Beta-lactamase Assay, Ratio, Phase 2 (AID 2283592). The method in brief: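 Ratio endpoint: beta-lactamase cleavage of CCF4-AM, blue (460 nm) over green (530 nm). HCT116 reporter line; 16 h treatment, 37C; substrate 2 h RT.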
Test [3] is described as follows: TOX21_p53_BLA_p3_viability: Viability Assessment in the Tox21 HCT-116 p53 Agonism Beta-lactamase Assay, Phase 3 (AID 2283593).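 Note: cells exposed to compound for 16 h before reading.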 The essentials: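 HCT116 cells, 4000/well, dosed 5 h after plating by pin transfer (217-fold dilution from DMSO stock) and incubated 16 h at 37C, 5% CO2. Viability read as ATP luminescence with CellTiter-Glo after 30 min at room temperature.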

Test [4] addresses Cellular tumor antigen p53 (Homo sapiens) (UniProt P04637). In words: TOX21_p53_BLA_p3_ratio: Tox21 HCT-116 p53 Agonism Beta-lactamase Assay, Ratio, Phase 3 (AID 2283596). The essentials: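 Cells were seeded at 4000/well, rested 5 h at 37C, then dosed with DMSO compound solutions (217-fold dilution) for 16 h. CCF4-AM substrate was loaded for 2 h at room temperature, and the 460/530 nm emission ratio was fitted for gain of signal versus DMSO.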

A short description of test [5]: TOX21_p53_BLA_p4_viability: Viability Assessment in the Tox21 HCT-116 p53 Agonism Beta-lactamase Assay, Phase 4 (AID 2283597).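 Note: hits lower the luminescence signal meaning cytotoxicity.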 The method in brief:
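Cytotoxicity was inferred from loss of CellTiter-Glo luminescence. HCT116 cells had been dosed with compounds after 5 h plating, incubated 16 h at 37C and 5% CO2, and exposed to the CCF4-AM substrate for 2 h.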

Test [6] has as its target Cellular tumor antigen p53 (Homo sapiens) (UniProt P04637). The experiment in a line: TOX21_p53_BLA_p5_ratio: Tox21 HCT-116 p53 Agonism Beta-lactamase Assay, Ratio, Phase 5 (AID 2283599). The essentials: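 HCT-116 p53-bla cells (4000/well) plated 5 h, dosed with compound (217-fold DMSO dilution) for 16 h at 37 C; CCF4-AM substrate 2 h at room temperature. Activity is the 460/530 nm emission ratio (405 nm excitation), fitted in gain-of-signal direction versus DMSO.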

Test [7] is described as follows: TOX21_p53_BLA_p5_viability: Viability Assessment in the Tox21 HCT-116 p53 Agonism Beta-lactamase Assay, Phase 5 (AID 2283600). The method in brief:
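Luciferase-coupled ATP quantitation of cells treated for 16 h (37C, 5% CO2) with test chemicals delivered in DMSO via a 217-fold dilution; 4000 cells/well; reagent incubated 30 min at room temperature before luminescence reading.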

The nature of test [8]: CCTE_Shafer_MEA_dev_firing_rate_mean: CCTE's Neural Network Formation Assay for Mean Firing Rate, Shafer Lab (AID 2284031; active = hit-call score of the fitted dose curve at least 0.9, where 1 is the maximum; inactive = score below 0.9). The essentials: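 Read-out: spike count/recording length, averaged over active electrodes, then AUC across days 5, 7, 9, 12. Rat cortical cultures on MEA; continuous 12-day exposure, media and treatment renewed DIV 5, 9; DMSO baseline.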
Test [9] in a line: CCTE_Shafer_MEA_dev_per_burst_spike_percent: CCTE's Neural Network Formation Assay for Percent of Spikes in a Burst, Shafer Lab (AID 2284032; active = hit-call score of the fitted dose curve at least 0.9, where 1 is the maximum; inactive = score below 0.9). The method in brief: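 Value is trapezoidal AUC over recordings on days 5, 7, 9 and 12 of the well-mean fraction of spikes falling in single-electrode bursts; rat cortical cultures exposed continuously from plating, treatment renewed DIV 5 and 9, fitted downward against DMSO.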

Test [10] is described as follows: CCTE_Shafer_MEA_dev_burst_rate: CCTE's Neural Network Formation Assay for Burst Rate, Shafer Lab (AID 2284042; active = hit-call score of the fitted dose curve at least 0.9, where 1 is the maximum; inactive = score below 0.9). The essentials: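 Cells plated, treated day 0; recorded DIV 5, 7, 9, 12; fed and re-treated DIV 5, 9. Endpoint: bursts per recording time, active-electrode well mean, trapezoidal AUC, fitted in decreasing direction against DMSO baseline.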
Test [11] can be described thus: CCTE_Shafer_MEA_dev_burst_duration_mean: CCTE's Neural Network Formation Assay for Mean Burst Duration, Shafer Lab (AID 2284045; active = hit-call score of the fitted dose curve at least 0.9, where 1 is the maximum; inactive = score below 0.9). The essentials: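 Rat cortical cultures, 1.5 x 10^5 cells/well with laminin drop; continuous dosing days 0–12, media plus treatment refreshed DIV 5, 9. AxIS adaptive spike detection; mean single-electrode burst duration, AUC over four recordings, negative direction vs DMSO.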

Test [12] in a line: CCTE_Shafer_MEA_dev_interburst_interval_mean: CCTE's Neural Network Formation Assay for Mean Interburst Interval, Shafer Lab (AID 2284046; active = hit-call score of the fitted dose curve at least 0.9, where 1 is the maximum; inactive = score below 0.9;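 note: well-mean interburst interval of bursting electrodes as AUC over four recording days; curve fitted for decrease in interburst interval relative to DMSO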). The method in brief:
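Developing rat cortical networks on 48-well MEAs receive compound from the day of plating. Burst intervals from each active electrode are averaged per well, and AUC over the recording days is fitted in the negative direction against DMSO.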

Test [13] can be described thus: CCTE_Shafer_MEA_dev_inter_network_spike_interval_mean: CCTE's Neural Network Formation Assay for Mean Inter-network Spike Interval, Shafer Lab (AID 2284047; active = hit-call score of the fitted dose curve at least 0.9, where 1 is the maximum; inactive = score below 0.9). The essentials:
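Rat cortical cultures, 1.5 x 10^5 cells/well on 48-well MEA plates; continuous exposure days 0–12, medium and compound refreshed DIV 5, 9. Mean time between consecutive network-spike peaks; AUC across DIV 5/7/9/12; DMSO baseline, negative fitting direction.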

Test [14] is described as follows: CCTE_Shafer_MEA_dev_network_spike_number: CCTE's Neural Network Formation Assay for Number of Network Spikes, Shafer Lab (AID 2284048; active = hit-call score of the fitted dose curve at least 0.9, where 1 is the maximum; inactive = score below 0.9;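 note: synchronized bursts across electrodes counted on days 5 7 9 12 and integrated as AUC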). The method in brief:
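Rat cortical primary cultures on 48-well MEA (16 electrodes/well); continuous exposure DIV 0–12, full medium and treatment exchange DIV 5, 9. Readout: network spike count, AxIS adaptive detection, recordings DIV 5/7/9/12 collapsed to AUC; loss-of-signal fit, DMSO baseline.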

A short description of test [15]: CCTE_Shafer_MEA_dev_network_spike_peak: CCTE's Neural Network Formation Assay for Mean Number of Electrodes in Network Spike, Shafer Lab (AID 2284049; active = hit-call score of the fitted dose curve at least 0.9, where 1 is the maximum; inactive = score below 0.9). The essentials: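 Network-spike peak electrode count from recordings on days 5, 7, 9 and 12 was combined as trapezoidal area under the curve. Rat cortical cultures were treated continuously from plating, with compound renewed at each feed (DIV 5, 9); fits versus DMSO.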

The nature of test [16]: CCTE_Shafer_MEA_dev_spike_duration_mean: CCTE's Neural Network Formation Assay for Mean Spike Duration, Shafer Lab (AID 2284051; active = hit-call score of the fitted dose curve at least 0.9, where 1 is the maximum; inactive = score below 0.9). The method in brief: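 Readout is the average length of network spikes, clustered firing across electrodes, summed over DIV 5, 7, 9 and 12 as area under the curve. Neurons from rat cortex developed networks on MEA plates under continuous 12-day exposure.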

Test [17] is described as follows: CCTE_Shafer_MEA_dev_network_spike_duration_std: CCTE's Neural Network Formation Assay for Standard Deviation of Network Spike Duration, Shafer Lab (AID 2284052; active = hit-call score of the fitted dose curve at least 0.9, where 1 is the maximum; inactive = score below 0.9;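 note: hits are decreases in network spike duration SD versus DMSO vehicle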). The essentials:
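Read-out is the trapezoidal area-under-the-curve across recordings made on days 5, 7, 9 and 12, fitted in the negative direction against DMSO baseline. Neurons were primary rat cortical cells treated from day 0, with treatment renewed at each feed.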

Test [18] in a line: CCTE_Shafer_MEA_dev_per_network_spike_spike_number_mean: CCTE's Neural Network Formation Assay for Mean Number of Spikes in a Network Spike, Shafer Lab (AID 2284053; active = hit-call score of the fitted dose curve at least 0.9, where 1 is the maximum; inactive = score below 0.9). The essentials:
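Continuous twelve-day exposure of developing rat cortical networks grown over 16 microelectrodes per well; spontaneous firing is captured at four time points, and the per-network-spike spike number is integrated over development by trapezoidal AUC.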

Test [19] can be described thus: CCTE_Shafer_MEA_dev_per_network_spike_spike_percent: CCTE's Neural Network Formation Assay for Percent of Spikes in a Network Spike, Shafer Lab (AID 2284054; active = hit-call score of the fitted dose curve at least 0.9, where 1 is the maximum; inactive = score below 0.9). The essentials:
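Read-out: percent of spikes falling in a 0.05 s window at network-spike peak, from spontaneous MEA recordings on days 5, 7, 9 and 12; trapezoidal AUC; loss of signal versus DMSO. Rat cortical cultures, compound present throughout.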

Test [20] can be described thus: CCTE_Shafer_MEA_dev_LDH: CCTE's Lactate Dehydrogenase Assay for Cytotoxicity in the Neural Network Formation Assay, Shafer Lab (AID 2284068).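 Note: exposure for twelve days from plating with re-dosing on DIV 5 and 9.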 The essentials:
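Cytotoxicity companion to network-formation recordings: rat cortical neurons received compound over 12 days of development, re-dosed at DIV 5 and 9 feeds. Viability was inferred from LDH enzyme activity relative to DMSO.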

Test [21] is described as follows: CCTE_Shafer_MEA_dev_mutual_information_norm: CCTE's Neural Network Formation Assay for Mutual Information Normalization, Shafer Lab (AID 2284091; active = hit-call score of the fitted dose curve at least 0.9, where 1 is the maximum; inactive = score below 0.9). The essentials:
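Neurons from rat cortex were seeded at 1.5 x 10^5 cells/well onto PEI-coated MEAs in a laminin drop, then exposed to compound from day 0 for twelve days. Network recordings on four days gave mutual information, summarised by AUC relative to DMSO.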

Test [22] can be described thus: CCTE_Shafer_MEA_dev_correlation_coefficient_mean: CCTE's Neural Network Formation Assay for Mean Correlation Coefficient, Shafer Lab (AID 2284093; active = hit-call score of the fitted dose curve at least 0.9, where 1 is the maximum; inactive = score below 0.9). The essentials:
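Read-out: well-mean correlation coefficient of spike trains between electrode pairs, collapsed over four recording days as trapezoidal area-under-the-curve. Developing rat cortical neuron networks grown on MEAs received test chemical continuously from plating.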

For test [23], the target named is Cellular tumor antigen p53 (Homo sapiens) (UniProt P04637). The experiment in a line: TOX21_p53_BLA_p4_ratio: Tox21 HCT-116 p53 Agonism Beta-lactamase Assay, Ratio, Phase 4 (AID 2283601). The method in brief: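 HCT-116 p53 beta-lactamase reporter cells (4000/well) preincubated 5 h, then compound (217-fold dilution of DMSO stock) for 16 h at 37C. CCF4-AM substrate added 2 h at room temperature; 460/530 nm emission ratio fitted upward versus DMSO.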

Broadly, the AC50 is the midpoint of the concentration-response curve, whichever way the signal moves.

Results filed as inconclusive are left out. Active and inactive are the calls of the source. Rule for the calls, unless noted: active = hit-call score of the fitted dose curve at least 0.9, where 1 is the maximum; inconclusive = response in the unintended direction; inactive = score below 0.9.

Chain of Cellular tumor antigen p53 (Homo sapiens) (P04637 whole entry, looked up): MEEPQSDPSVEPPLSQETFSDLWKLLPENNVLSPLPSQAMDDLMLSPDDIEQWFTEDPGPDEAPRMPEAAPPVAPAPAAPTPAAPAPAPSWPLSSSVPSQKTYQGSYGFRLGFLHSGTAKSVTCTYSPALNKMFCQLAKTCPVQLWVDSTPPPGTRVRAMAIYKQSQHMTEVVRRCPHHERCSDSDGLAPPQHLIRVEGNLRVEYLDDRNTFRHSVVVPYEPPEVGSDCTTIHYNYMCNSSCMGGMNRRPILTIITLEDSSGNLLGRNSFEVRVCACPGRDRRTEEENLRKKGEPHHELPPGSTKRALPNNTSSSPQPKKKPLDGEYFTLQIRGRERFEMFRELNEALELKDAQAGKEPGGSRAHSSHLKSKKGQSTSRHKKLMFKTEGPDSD

For the molecule `CCC1(c2ccccc2)C(=O)NC(=O)NC1=O`, the result in [1], in test [2], in [3], in test [4], in test [5] and in test [6] was inactive. For the same molecule, the result in [7], in test [8], in [9], in test [10], in test [11] and in test [12] was inactive. Further, the outcome in test [13], in test [14], in test [15], in [16], in [17] and in test [18] was inactive. Moreover, the call in [19], in [20], in test [21] and in test [22] was inactive.
As for `ClC(Cl)(Cl)Cl`, the call in [1], in test [2], in [3], in [4], in [5] and in test [6] was inactive. For the same molecule, in [23], the outcome was inactive.
As for `CC(=O)Nc1cc([As](=O)(O)O)ccc1O`, the outcome in test [1], in test [2], in test [3], in test [4], in test [5] and in test [6] was inactive. The outcome in test [23] was inactive.
With `COC(COC(N)=O)C1=C(N2CC2)C(=O)C(C)=C(N2CC2)C1=O` (stereo not drawn), the call in [1] and in [5] was inactive. Moreover, the AC50 in test [2] is 6.58 µM (active); in test [3], 18.2 µM (active); in [4], 0.121 µM (active); in test [6] it was 0.219 µM (active); in [23], 17.2 µM (active).
As to `Clc1ccc([C@@H]2C[C@H]3CC[C@@H]2N3)cn1`, the molecule was called inactive in [1], in [2], in test [3], in test [4], in test [5] and in test [6]. Moreover, in [23], the result was inactive.
`CCCCCCCCCCCCCCCCCCn1cc[n+](C)c1`: the outcome in test [1], in test [3], in test [4], in [5], in test [6] and in test [23] was inactive. Also, the half-maximal activity concentration (AC50) in test [2] is 8.42 µM (active).
In the case of `O=C/C=C/c1ccco1`, the outcome in test [1], in [2], in [3], in test [4], in test [5] and in [7] was inactive. Further, the result in test [23] was inactive.
In the case of `Nc1ccccc1C(=O)OCC=Cc1ccccc1`, the concentration at half-maximal activity (AC50) in test [1] was 66.3 µM (active). Besides, the outcome in test [2], in test [3], in [4], in test [5], in test [6] and in test [23] was inactive.
With `COc1ccc(CN2CCNCC2)c(OC)c1OC`, the outcome in [1], in test [2], in test [3], in test [4], in [5] and in test [7] was inactive. The outcome in [23] was inactive.
